cardiac RTF act = cardiac RTF calcium sensitization; P19429+P45379; IANBD-labeled TnC RTF fluorescence at EC20 calcium; 0% EC20 calcium, 100% full calcium; activation, % at 7.2 µM; hit rate 0.24% among 340,000; AID 493008;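 active = activation above the mean over all tested compounds plus 3 SD, cut at about 30% in these data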;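 note: rise in fluorescence read as greater calcium sensitivity of cardiac thin filaments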
EBV gp42 inh = EBV gp42 inhibition; Q1HVG2; Fluorescence polarization binding assay, mP read-out; inhibition, % (tested at 21.74 µM); hit rate 0.42% among 220,000; AID 1085; in the data active = inhibition above about 50%
Target sequence (Q1HVG2 whole entry, looked up): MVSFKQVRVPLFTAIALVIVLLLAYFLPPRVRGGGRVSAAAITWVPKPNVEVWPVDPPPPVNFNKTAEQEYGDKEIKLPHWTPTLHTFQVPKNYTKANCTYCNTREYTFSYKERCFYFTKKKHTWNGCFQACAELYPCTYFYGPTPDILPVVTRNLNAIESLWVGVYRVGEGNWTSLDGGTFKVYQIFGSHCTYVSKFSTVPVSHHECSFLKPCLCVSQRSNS
eLon inh = inhibits E. coli Lon protease | P0A9M0 | hit rate 0.42% among 360,000 | purified E. coli Lon protease, fluorescence polarization | inhibition, % at 7.94 µM; in the data active = inhibition above about 13%, passing the limit was not always enough;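 note: 0% = enzyme with probe and DMSO and 100% = no enzyme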
Cardiac RTF inh = cardiac RTF calcium desensitization; P19429+P45379; IANBD-labeled cardiac RTF, Ca2+ fluorescence; inhibition, % at 7.15 µM; hit rate 0.12% among 340,000; AID 493244;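 active = inhibition above the mean inhibition of all tested compounds plus 3 SD, cut at about 17% in these data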;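 note: assay run at fixed EC70 calcium of 1.6 mM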
Keap1 Nrf2 FP = disrupts human Keap1 binding to Nrf2 peptide; Q14145; Keap1 Kelch-Nrf2 peptide fluorescence polarization, 1536-well; inhibition, % at 9.4 µM; hit rate 0.15% among 340,000; in the data active = inhibition above about 12%;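 note: human Keap1 Kelch domain with fluorescein labeled Nrf2 9mer peptide probe; 0% = neutral control wells and 100% = peptide positive control; higher means more block of Keap1 binding to Nrf2 peptide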
C-LANA FP = blocks KSHV LANA C-terminal domain binding to DNA. MBP-C-LANA/FAM-LBS DNA binding, fluorescence polarization. inhibition, % at 9 µM. hit rate 0.078% among 340,000. AID 504423;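 active = highest replicate inhibition at or above 60% at 9 µM, even if other replicates fall short; inactive = all replicates below 60% inhibition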;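 note: 0% = neutral control wells and 100% = 4 µM acridine orange control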
* = called active by the depositor; i = inactive; nt = not tested or not shown. Compounds with a hit are over-represented: about 0.98% of the library has one in this group of screens.

SMILES	cardiac RTF act	EBV gp42 inh	eLon inh	Cardiac RTF inh	Keap1 Nrf2 FP	C-LANA FP
COc1ccc(-c2cnc(N)nc2-c2ccc(OCc3ccccc3)cc2O)cc1	-1	-2	-3	0	3	0
O=C(CC1CCCC1)N1CCN(S(=O)(=O)c2ccccc2)CC1	33*	nt	2	-125	-44	nt
O=C(NCCCCNC(=O)C1CCCC1)C1CCCC1	4	-25	1	-5	-6	0
COCCN=c1scc(-c2ccco2)n1/N=C/c1ccc(O)c(O)c1O	-5	74*	18	-8	1	9
CCN(CC)C(=O)c1cc(-c2ccc3c(c2)OCO3)on1	-1	nt	-8	0	-1	-1
CCN(CC(=O)Nc1c(F)cccc1F)C(=O)c1ccc2ccccc2n1	-11	nt	-3	-11	-3	0
Cc1nnc(SCC(=O)NC2CCCCC2)n1-c1ccccc1	nt	nt	-17	nt	nt	nt
NC(=S)Nc1cc2ccccc2c2ccccc12	6	-2	10	0	2	1
CCOC(=O)c1c(C)oc2c1c(C=NC1CCS(=O)(=O)C1)c(O)c1ccccc12 (configuration not stated)	1	4	-1	-3	-7	4
Cc1ccc(CNc2ccc3c(c2)OCO3)cc1	39*	31	24*	-61	5	9
Cc1ccc(C)n1/N=C1/NC(=O)CS1	-16	-1	-21	10	0	87*
O=C1NC(=Nc2ccc(Cl)cc2)/C(=C/c2ccco2)S1	4	62*	-7	-6	-2	-1
CCSc1nnc(-c2sc3nnc(-c4ccccc4)c(-c4ccccc4)c3c2N)o1	83*	167*	-70	-31	-5	5
O=C(Cn1cc2c(n1)CCCC2)NCc1ccccn1	2	53*	10	-8	0	1
COc1cc(CNC[C@H]2O[C@@H](n3cc(C)c(=O)[nH]c3=O)C[C@@H]2O)ccc1OCc1cccc(Cl)c1	nt	nt	6	nt	nt	nt
CC(C)N1CC(C(=O)Nc2ccc(Cl)cc2Cl)CC1=O (configuration not stated)	nt	nt	-4	nt	nt	nt
CCOC(=O)C(=O)Cc1cccnn1	-1	nt	10	-9	2	72*
CC(=O)N(C)C[C@@H]1Oc2ncc(C#Cc3ccc(F)cc3)cc2C(=O)N([C@@H](C)CO)C[C@H]1C	nt	nt	-1	nt	nt	nt
COc1ccc(-n2c(O)c(/C=N/NS(=O)(=O)c3cccc([N+](=O)[O-])c3)c3ccccc3c2=O)cc1OC	33*	-20	-110	-43	-218	-59
CC(=O)c1cc2c(s1)-c1cc(F)ccc1OC2	-6	19	4	-4	-6	-1
CCN(CC)c1ccc2cc(NC(=O)CCC(=O)O)c(=O)oc2c1	70*	74*	24	-65	8	33
COc1cc(OC)c(OC)cc1/C=C1\Oc2cc(OCC(=O)N3Cc4ccccc4C[C@H]3C(=O)O)ccc2C1=O	32*	nt	-266	-66	-88	-31
CN1/C(=C/C=N/n2cnnc2)C(C)(C)c2ccccc21	-1	0	-1	-4	2	0
COc1ccc(S(=O)(=O)O)cc1P(=O)(c1ccccc1)c1ccccc1	-5	nt	-1	2	0	-1
O=C(Nc1ccccc1Cl)c1cc(C2CCCN(C(=O)c3cccs3)C2)on1 (configuration not stated)	nt	nt	-9	nt	nt	nt
N#CCCN(Cc1ccccc1)C(C(=O)NC1CCCCC1)c1cc2ccccc2o1 (configuration not stated)	nt	nt	-5	nt	nt	nt
CC(C)(C)n1nnnc1C(c1ccccc1)N1CCN(c2c(Cl)cncc2Cl)CC1 (configuration not stated)	nt	nt	6	nt	nt	nt
C=CCN1CC(c2nc3ccccc3n2CCOc2ccccc2)CC1=O (configuration not stated)	3	58*	-5	-10	-4	1
N#Cc1cc(C(=O)c2ccccc2O)cn(-c2nccs2)c1=O	62*	51*	-249	-78	-22	25

Assay outcomes (PubChem BioAssay)
